Compound activity as filed in PubChem.
IL1B secr inh: inhibitors of inflammasome signaling (IL-1 beta secretion) | THP-1 LPS/ATP IL-1B secretion, AlphaLISA, 16 h; hits give low values | activity change, % at 57.5 µM | 4.7% of 360,000 active; in the data active means activity change below about -50%; inconclusive means mostly about -30% to -49%; further: on the % scale 0 is the no-effect control and ±100 the full control effect
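Secreted IL-1B measured by AlphaLISA bead assay after 16 h compound exposure of THP-1 cells; compounds (final up to 57.5 uM) added 1 h before LPS (250 ng/mL) and ATP (1.25 mM) stimulation; lower signal means less secretion.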
KB-3-1 cytotox: kills parental KB-3-1 adenocarcinoma cells; KB-3-1 viability, CellTiter-Glo ATP luminescence, 72 h; Potency, µM (titrated, usually from 46.1 µM), most hits filed as cytotoxic; 1.4% of 400,000 active; further: potency means the concentration at half of the fitted maximal effect; on the % scale 0 is the no-effect control and ±100 the full control effect; nearly all actives have a fitted effect of over 60% in size
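Parental KB-3-1 adenocarcinoma cells in phenol-red-free DMEM with 10% FBS were pin-treated with compounds at several concentrations, incubated 72 h at 37 °C, and viability read by CellTiter-Glo luminescence; concentration-effect curves were fitted after normalization.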
KB-V1 cytotox: kills drug-selected multidrug resistant KB-V1 cells | KB-V1 MDR cells viability, CellTiter-Glo, 72 h | Potency, µM (top dose mostly 46.1 µM), most hits filed as cytotoxic | 3.4% of 400,000 active; further: potency means the concentration at half of the fitted maximal effect; on the % scale 0 is the no-effect control and ±100 the full control effect; nearly all actives have a fitted effect of over 60% in size
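Cytotoxicity via CellTiter-Glo luminescence after 72 h compound exposure at 37 degrees C. Cells: drug-selected KB-V1 line, DMEM phenol-red free plus 10% FBS. Compounds tested at multiple concentrations; normalized data fitted to concentration-effect curves.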
SW480 rerep: DNA re-replication induction in SW480 cells; 1.8% of 340,000 active; Potency, µM (titrated, usually from 46.1 µM), for inactives: at the top dose re-replication activation, actives largely listed as activators; AID 624297; SW480 DNA re-replication, Hoechst DNA content imaging, 48 h; further: potency means the concentration at half of the fitted maximal effect; % of control where 0% means no effect; nearly all actives have a fitted effect of over 55% in size
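Image-based DNA-content assay: after two days of treatment, nuclei were labelled with the DNA dye Hoechst and imaged, and hits were compounds raising the count of nuclei showing high fluorescence intensity.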
MCF10A rerep: induces DNA re-replication in MCF 10a normal breast cells. MCF 10A DNA re-replication, Hoechst nuclear intensity, 48 h. Potency, µM (top dose mostly 46.1 µM), for the others: top-dose activity, positive = re-replication, usual class: activators. 2.9% of 350,000 active; further: potency means the concentration at half of the fitted maximal effect; % of control where 0% means no effect; nearly all actives have a fitted effect of over 50% in size
* marks the source's active call; other numbers are inactive results; i = inactive; ? = inconclusive; / = not tested or not shown. Compounds with a hit are over-represented: about 9.9% of the library has one in this group of screens. Unless noted, the call rests on the fitted dose curve; in most records, active means well fitted curve in the direction sought with a large enough effect; inconclusive means small, poorly fitted or top-dose-only effect, or another doubt; inactive means no such curve, though single readings can be large; an effect the other way counts as inactive or inconclusive.

SMILES	IL1B secr inh	KB-3-1 cytotox	KB-V1 cytotox	SW480 rerep	MCF10A rerep
COc1cccc2c1O[C@H]1C(=O)CC[C@H]3CN(C)CCC231 (stereo not given in full)	/	i	i	-8.9%	5.0%
Nc1ccc(C2(c3ccc(N)cc3)c3ccccc3-c3ccccc32)cc1	-171.3*	i	i	0.9%	16.5%
O=C1CC(=O)N(c2ccccc2)C(=O)N1c1ccccc1	6.0	0.291µM*	i	-0.3%	3.2%
CC(C)c1cccc(C(C)C)c1OCCn1ccnc1	16.0	i	23.1µM*	?	-0.8%
Cn1c(=O)n(C)c2cc(CNCCc3ccccc3)ccc21	/	i	i	/	/
Cc1ccc(-c2nc(N(C)C3CCN(C)CC3)c3ccccc3n2)cc1	-89.7*	i	20.6µM*	12.7%	6.0%
CCCC(=O)NC1=C(N2CC2)C(=O)C(NC(=O)CCC)=C(N2CC2)C1=O	1.7	i	i	2.31µM*	?
O=C(/C=C/c1c[nH]c2ccccc12)c1c(O)n(CCc2ccccc2)c(=O)[nH]c1=O	/	i	?	18.4µM*	16.4µM*
COc1ccc(-n2c(/C=C/c3ccc(O)c(O)c3)nc3ccccc3c2=O)cc1	?	i	i	?	?
CCCCCCCSc1cc(OC)c(CCN(C)C)cc1OC	-99.5*	?	?	?	?
Cc1nc2c(=O)n(C)c(=O)nc-2n(C)n1	-100.2*	5.17µM*	6.51µM*	0.517µM*	9.2µM*
CC1=CC(C)CC(C)OC(=O)CC(c2ccc(O)cc2)NC(=O)C(Cc2c(Br)[nH]c3ccccc23)N(C)C(=O)C(C)NC(=O)C(C)C1 (stereo not given)	-4.2	0.184µM*	1.64µM*	0.116µM*	?
COc1cc(CC(=O)N2C[C@H]3C[C@@H](C2)c2cccc(=O)n2C3)cc(OC)c1OC	0.0	i	i	3.3%	-2.0%
CCc1cc(=O)oc2c(C)c(OCC(=O)N3CCC[C@@H]3C(=O)O)ccc12	12.8	i	i	-0.8%	-11.0%
COc1ccc(-n2nnnc2C(CCc2ccccc2)N2CCC3(CC2)C(=O)NCN3c2ccccc2)cc1 (stereo not given)	-67.1*	?	?	/	/
CN(C)Cc1ccccc1OC(=O)N(C)C	7.5	i	i	-5.3%	0.0%
c1cncc(CNC2CCCCC2)c1	31.9	i	?	-3.7%	1.0%
Clc1cccc(Cl)c1Cn1nnc(N2CCCC2)n1	36.1	i	i	-135.4%	0.3%
CN1CCC(O)(c2cccs2)C(C(=O)c2cccs2)C1 (stereo not given)	-93.8*	i	i	19.3%	?
CN1C(=O)/C(=C/c2ccc(Cl)s2)C(=O)NC1=S	-97.3*	i	i	?	?
CCOC(=O)C1(CCOc2ccccc2)CCN(Cc2cnc(SC)nc2)CC1	?	i	?	?	29.5%
C=C(C)Cn1c(=O)n(CC2CS2)c2ccccc21 (stereo not given)	3.1	i	i	-0.6%	-3.7%
O=c1c2ccccc2nc(-c2ccccc2)n1-c1ccccc1	8.3	i	?	-10.0%	2.7%
Cc1ccccc1-n1nc(C)c2c1NC(=O)CSC2c1ccc(N(C)C)cc1 (stereo not given)	/	i	i	/	/
Nc1ccc(-c2ccccc2)cc1	-5.3	i	i	-9.6%	0.5%
SMILES	IL1B secr inh	KB-3-1 cytotox	KB-V1 cytotox	SW480 rerep	MCF10A rerep
CSCCC(c1nnnn1-c1c(C)cccc1C)N1CCC2(CC1)C(=O)NCN2c1ccccc1 (stereo not given)	?	?	i	/	/
CCCCCCCCn1sccc1=O	-107.2*	?	i	10.3µM*	20.6µM*
CN(Cc1cccc(-c2ccncc2)c1)C(=O)Oc1ccccc1Cl	18.1	14.6µM*	i	/	/
CCOc1ccc2nc(NC(=O)c3cccn(Cc4ccccc4)c3=O)sc2c1	/	i	i	/	/
Nc1ccc2nc3c(c(Cl)c2c1)CCCC3	37.1	?	?	?	16.4µM*
N#Cc1cc2c(nc1SCC(=O)Nc1cccc(F)c1)C1CCN2CC1	/	?	10.3µM*	/	/
CC(C)(C)n1nnnc1C(CCc1ccccc1)N1CCC2(CC1)C(=O)NCN2c1ccccc1 (stereo not given)	-60.5*	?	?	/	/
C[C@@H]1CC2C3CC=C4C[C@@H](O)CC[C@]4(C)C3CC[C@]2(C)[C@H]1O (stereo not given in full)	91.0	?	?	13.4%	-1.3%
CCCNC(=O)c1c(N)n(Cc2ccc3c(c2)OCO3)c2nc3ccccc3nc12	0.0	i	?	3.26µM*	0.651µM*
CN(C)[C@@H](Cc1ccccc1)c1ccccc1	/	/	/	0.9%	10.3%
COC(=O)c1ccc(NC2=C(Cl)C(=O)OC2OC(=O)c2ccccc2)cc1 (stereo not given)	-11.1	i	i	4.3%	?
CN(Cc1ccc(OC(F)F)cc1)Cc1nc2c(Br)cc(Br)cc2c(=O)[nH]1	6.5	i	i	?	15.2%
CC[C@@]1(O)C(=O)OCc2c1cc1n(c2=O)Cc2cc3c(N)cccc3nc2-1	-112.2*	?	i	1.0%	-64.6%
COc1cc([C@@H]2c3cc4c(cc3C[C@H]3COC(=O)[C@@H]32)OCO4)cc(OC)c1O	/	?	i	/	/
Cc1ccc(CN2C(=O)CN=C(c3ccccc3)c3ccccc32)cc1	-7.5	?	18.4µM*	-18.2%	-1.7%
Cc1cc(N2CCCC2)ccc1C=C(C#N)C#N	16.9	i	i	-13.9%	0.5%
